# Assay results taken from the supplement of paper PMC8728848.
# About 410 targets per protein were measured; listed, in parts, are those with the strongest signals and a random draw of the rest.
# Legend:
# Assay in all cases: glycan array binding signal (z-score within array); higher = stronger binding
# Conditions in all cases: glycan notation: IUPAC condensed, linker removed
# [1] = test system: Gal(b1-2)Gal
# In short: (§1)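 From the Consortium for Functional Glycomics database, 3228 arrays were curated, keeping only those whose protein sequence was available. Binding is given as a within-array Z-score averaged across arrays sharing a protein sequence and across linkers. Negative Z-scores can be read as non-binding.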
# [2] = test system: Gal(b1-3)GalNAc(a1-3)[Fuc(a1-2)]Gal(b1-4)Glc
# In short: as §1
# [3] = test system: Gal(a1-6)Glc
# In short: as §1
# [4] = test system: Gal(b1-3)Gal(b1-4)GlcNAc
# In short: as §1
# [5] = test system: Gal(b1-3)GalNAc(b1-4)[Neu5Gc(a2-3)]Gal(b1-4)Glc
# In short: as §1
# [6] = test system: Gal(b1-3)GalNAc(b1-3)Gal
# In short: as §1
# [7] = test system: Gal(b1-3)GalNAc(b1-4)Gal(b1-4)Glc
# In short: as §1
# [8] = test system: Gal(b1-3)GalNAc
# In short: as §1
# [9] = test system: Gal(b1-3)GalNAc(a1-3)[Fuc(a1-2)]Gal(b1-4)GlcNAc
# In short: as §1
# [10] = test system: Gal(b1-3)GalNAc(b1-3)Gal(a1-4)Gal(b1-4)Glc
# In short: as §1
substance,measurement,setting,value
"BambL (Burhholderia ambifaria), Q0B4G1",glycan array binding signal (z-score),[1],-0.304
same,glycan array binding signal (z-score),[2],-0.278
"Wza (Escherichia coli), P0A930",glycan array binding signal (z-score),[3],3.12
same,glycan array binding signal (z-score),[4],3.02
LcI (Legionella pneumophila),glycan array binding signal (z-score),[1],4.02
"MIC3-MAR1b (Eimeria tenella), B6VCV4",glycan array binding signal (z-score),[5],-0.47
Epa22,glycan array binding signal (z-score),[6],2.8
same,glycan array binding signal (z-score),[7],2.6
same,glycan array binding signal (z-score),[8],1.46
Actinohivin (Actinomycete K97),glycan array binding signal (z-score),[4],-0.14
same,glycan array binding signal (z-score),[9],-0.176
"SiiE (Salmonella typhimurium), A0A0H3NVH0",glycan array binding signal (z-score),[4],-1.51
AgI/II Vhelical-GFP (Streptococcus mutans),glycan array binding signal (z-score),[3],-0.194
same,glycan array binding signal (z-score),[7],-0.139
"SpGH101 (Streptococcus pneumoniae), Q8DR60",glycan array binding signal (z-score),[4],-0.193
same,glycan array binding signal (z-score),[9],1.71
same,glycan array binding signal (z-score),[2],2.88
same,glycan array binding signal (z-score),[8],8.17
"GspB (Streptococcus gordonii), Q939N5",glycan array binding signal (z-score),[10],3.02
